Inconclusive results are not listed. Activity calls are given as the source filed them.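 Rule for the calls, unless noted: active = normalized viability below 100% at a tested concentration; inactive = the rest.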
Key:
[1] = growth inhibition of DIPG glioma cells, dose response, cell-based, SU-DIPG-XVII, MIPE5.0, CellTiter-Glo, qHTS (AID 1347060; cut-off not given, nearly all actives have AC50 up to about 26 µM;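 for AC50: cells exposed to compound for 48 hours before viability readout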); conditions: SU-DIPG-XVII viability, CellTiter-Glo ATP luminescence
[2] = growth inhibition of DIPG glioma cells, dose response, cell-based, SU-DIPG-XIII, MIPE4.0, CellTiter-Glo, qHTS (AID 1347061; cut-off not given, nearly all actives have AC50 up to about 37 µM;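 note: cells exposed to compound for 48 hours before readout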); conditions: SU-DIPG-XIII viability, CellTiter-Glo ATP luminescence
[3] = growth inhibition of DIPG glioma cells, dose response, cell-based, JHH-DIPG-1, MIPE4.0, CellTiter-Glo, qHTS (AID 1347062; cut-off not given, nearly all actives have AC50 up to about 27 µM;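 for AC50: cells exposed to compound for two days before readout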); conditions: JHH-DIPG-1 viability, CellTiter-Glo ATP luminescence
[4] = growth inhibition of DIPG glioma cells, dose response, cell-based, SU-DIPG-XIII, MIPE5.0, CellTiter-Glo, qHTS (AID 1347064; cut-off not given, nearly all actives have AC50 up to about 23 µM;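 for AC50: cells exposed to compound for 48 hours before the viability read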); conditions: SU-DIPG-XIII viability, CellTiter-Glo ATP luminescence
[5] = viability loss in pontine glioma line – cell-based, SU-DIPG-XXV, MIPE5.0, CellTiter-Glo, qHTS, dose response (AID 1347065; cut-off not given, nearly all actives have AC50 up to about 26 µM;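 note: cells exposed to compound for 48 hours before ATP readout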); conditions: CellTiter-Glo ATP luminescence
[6] = JHH-DIPG-1 glioma cell viability, MIPE5.0 library, CellTiter-Glo luminescence, qHTS (AID 1347067; cut-off not given, nearly all actives have AC50 up to about 26 µM;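 note: cells exposed to compound for 48 hours before readout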); conditions: JHH-DIPG-1 glioma viability, CellTiter-Glo ATP luminescence
[7] = SU-DIPG-XXV glioma cell viability, MIPE5.0 library, qHTS (AID 1347068; cut-off not given, nearly all actives have IC50 up to about 30 µM)
[8] = sensitizers of A549 cells to miR-34 induction, primary screen, imaging, A549 dox-inducible miR-34, nuclei and caspase counts (AID 1347080;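 active = compounds whose cell count with miR-34 switched on is under 0.7 times the count with it off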); conditions: A549 miR-34 inducible, Hoechst nuclei count, 48 h
[9] = modifiers of HSF1 nuclear foci, imaging, Selleck Cancer Library (AID 1347162; in the data active = plate-normalised HSF1 focus index below about 0.46); conditions: human cells, at 10 µM; SSMD: measured here: HSF1 foci SSMD mean; cell count: measured here: cell number; plate-normalised HSF1 focus index: stronger effect = lower value
[10] = survival rescue of mitochondrial mutant cells in low glucose, primary screen, MELAS cybrids, Rieske KO mouse fibroblasts, CellTiter-Glo (AID 1508586;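 active = mean z-score across replicates of 1.96 or higher in either the MELAS or the Rieske mutant cell line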;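 note: z relative to plate mean and SD of compound and empty wells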)
[11] = ovarian cancer cell viability with rucaparib, profiling panel, oncology-focused library, rucaparib conditional (AID 1508598); conditions: patient-derived ovarian cancer cells, CellTiter-Glo viability, 144 h, stronger effect = lower value
[12] = SU-DIPG-VI glioma cell viability, MIPE4.0 library, CellTiter-Glo luminescence, qHTS (AID 1347066; cut-off not given, nearly all actives have AC50 up to about 30 µM;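 note: cells exposed to compound for 48 hours before readout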); conditions: CellTiter-Glo ATP luminescence
[13] = stronger effect = lower value, cell number ratio, induced over uninduced
[14] = measured here: relative caspase fold change +Dox/-Dox
[15] = measured here: total cells with miR-34 induction, stronger effect = lower value
[16] = measured here: total cells without miR-34 induction
[17] = MELAS cybrid survival, CellTiter-Glo 48 h, stronger effect = higher value
[18] = Rieske KO mouse fibroblast survival, CellTiter-Glo 72 h
[19] = at 0.000305 µM, OCI-C5x cells, with rucaparib 10 µM, 100% = cells with rucaparib alone
[20] = at 0.000305 µM, OCI-C5x cells, without rucaparib
[21] = at 0.000305 µM, OCI-P5x cells, with rucaparib 20 µM, 100% = cells with rucaparib alone
[22] = at 0.000305 µM, OCI-P5x cells, without rucaparib
[23] = at 0.00122 µM, OCI-C5x cells, with rucaparib 10 µM, 100% = cells with rucaparib alone
[24] = at 0.00122 µM, OCI-C5x cells, without rucaparib
[25] = at 0.00122 µM, OCI-P5x cells, with rucaparib 20 µM, 100% = cells with rucaparib alone
[26] = at 0.00122 µM, OCI-P5x cells, without rucaparib
[27] = at 0.00488 µM, OCI-C5x cells, with rucaparib 10 µM, 100% = cells with rucaparib alone
[28] = at 0.00488 µM, OCI-C5x cells, without rucaparib
[29] = at 0.00488 µM, OCI-P5x cells, with rucaparib 20 µM, 100% = cells with rucaparib alone
[30] = at 0.00488 µM, OCI-P5x cells, without rucaparib
[31] = at 0.0195 µM, OCI-C5x cells, with rucaparib 10 µM, 100% = cells with rucaparib alone
[32] = at 0.0195 µM, OCI-C5x cells, without rucaparib
[33] = at 0.0195 µM, OCI-P5x cells, with rucaparib 20 µM, 100% = cells with rucaparib alone
[34] = at 0.0195 µM, OCI-P5x cells, without rucaparib
[35] = at 0.0781 µM, OCI-C5x cells, with rucaparib 10 µM, 100% = cells with rucaparib alone
[36] = at 0.0781 µM, OCI-C5x cells, without rucaparib
[37] = at 0.0781 µM, OCI-P5x cells, with rucaparib 20 µM, 100% = cells with rucaparib alone
[38] = at 0.0781 µM, OCI-P5x cells, without rucaparib
[39] = at 0.313 µM, OCI-C5x cells, with rucaparib 10 µM, 100% = cells with rucaparib alone
[40] = at 0.313 µM, OCI-C5x cells, without rucaparib
[41] = at 0.313 µM, OCI-P5x cells, with rucaparib 20 µM, 100% = cells with rucaparib alone
[42] = at 0.313 µM, OCI-P5x cells, without rucaparib
[43] = at 1.25 µM, OCI-C5x cells, with rucaparib 10 µM, 100% = cells with rucaparib alone
[44] = at 1.25 µM, OCI-C5x cells, without rucaparib
[45] = at 1.25 µM, OCI-P5x cells, with rucaparib 20 µM, 100% = cells with rucaparib alone
[46] = at 1.25 µM, OCI-P5x cells, without rucaparib
[47] = at 5 µM, OCI-C5x cells, with rucaparib 10 µM, 100% = cells with rucaparib alone
[48] = at 5 µM, OCI-C5x cells, without rucaparib
[49] = at 5 µM, OCI-P5x cells, with rucaparib 20 µM, 100% = cells with rucaparib alone
[50] = at 5 µM, OCI-P5x cells, without rucaparib

With `OCCn1cc(-c2cnc3nnn(Cc4ccc5ncccc5c4)c3n2)cn1` the outcome [1] was “inactive”, the outcome [2] was “inactive” and the outcome [3] was “inactive”. For the same compound, the outcome [4] was “inactive”, the outcome [5] was “inactive” and the outcome [6] was “inactive”. For the same compound, the outcome [7] was “inactive”, the fold change [8, 13] was 0.95 (inactive) and the fold change [8, 14] was 1.2. It also gave a cell count [8, 15] of 7870, a cell count [8, 16] of 8280 and an SSMD [9] of 2.68. The cell count [9] was 7630, the plate-normalised HSF1 focus index [9] was 1.17 (inactive) and the z-score [10, 17] was -0.449 (inactive). For the same compound, the z-score [10, 18] was 0.57, the viability [11, 19] was 111% (inactive) and the viability [11, 20] was 109% (inactive). For the same compound, the viability [11, 21] was 99.5% (active), the viability [11, 22] was 102% (inactive) and the viability [11, 23] was 118% (inactive). For the same compound, the viability [11, 24] was 110% (inactive), the viability [11, 25] was 106% (inactive) and the viability [11, 26] was 105% (inactive). The viability [11, 27] was 119% (inactive), the viability [11, 28] was 113% (inactive) and the viability [11, 29] was 102% (inactive). The viability [11, 30] was 102% (inactive), the viability [11, 31] was 118% (inactive) and the viability [11, 32] was 112% (inactive). The viability [11, 33] was 102% (inactive), the viability [11, 34] was 99.8% (active) and the viability [11, 35] was 124% (inactive). The viability [11, 36] was 117% (inactive), the viability [11, 37] was 102% (inactive) and the viability [11, 38] was 101% (inactive). The viability [11, 39] was 126% (inactive), the viability [11, 40] was 118% (inactive) and the viability [11, 41] was 102% (inactive). The viability [11, 42] was 106% (inactive), the viability [11, 43] was 124% (inactive) and the viability [11, 44] was 113% (inactive). For the same compound, the viability [11, 45] was 101% (inactive), the viability [11, 46] was 99.8% (active) and the viability [11, 47] was 148% (inactive). The viability [11, 48] was 123% (inactive), the viability [11, 49] was 97.4% (active) and the viability [11, 50] was 94.2% (active).

For `Cn1cnc2c(F)c(Nc3ccc(Br)cc3Cl)c(C(=O)NOCCO)cc21`, the AC50 [1] was 4.17 µM (active), the AC50 [2] was 10.5 µM (active) and the AC50 [3] was 9.35 µM (active). The AC50 [4] was 5.9 µM (active), the AC50 [5] was 4.68 µM (active) and the outcome [12] was “inactive”. For the same compound, the AC50 [6] was 0.833 µM (active), the fold change [8, 13] was 1.01 (inactive) and the fold change [8, 14] was 0.759. It also gave a cell count [8, 15] of 3770, a cell count [8, 16] of 3730 and an SSMD [9] of 2.54. The cell count [9] was 7320, the plate-normalised HSF1 focus index [9] was 1.09 (inactive) and the z-score [10, 17] was -0.103 (inactive). For the same compound, the z-score [10, 18] was -0.489, the viability [11, 19] was 105% (inactive) and the viability [11, 20] was 106% (inactive). For the same compound, the viability [11, 21] was 80.8% (active), the viability [11, 22] was 84.9% (active) and the viability [11, 23] was 104% (inactive). The viability [11, 24] was 92.6% (active), the viability [11, 25] was 81.4% (active) and the viability [11, 26] was 82.8% (active). For the same compound, the viability [11, 27] was 101% (inactive), the viability [11, 28] was 93.7% (active) and the viability [11, 29] was 70.3% (active). The viability [11, 30] was 75.1% (active), the viability [11, 31] was 110% (inactive) and the viability [11, 32] was 92.3% (active). For the same compound, the viability [11, 33] was 56.4% (active), the viability [11, 34] was 70.1% (active) and the viability [11, 35] was 102% (inactive). For the same compound, the viability [11, 36] was 83.8% (active), the viability [11, 37] was 53.5% (active) and the viability [11, 38] was 65.2% (active). For the same compound, the viability [11, 39] was 104% (inactive), the viability [11, 40] was 80.4% (active) and the viability [11, 41] was 43.6% (active). The viability [11, 42] was 59.6% (active), the viability [11, 43] was 84% (active) and the viability [11, 44] was 82.2% (active). For the same compound, the viability [11, 45] was 38.2% (active), the viability [11, 46] was 61.5% (active) and the viability [11, 47] was 49.5% (active). The viability [11, 48] was 51.1% (active), the viability [11, 49] was 25.6% (active) and the viability [11, 50] was 32.7% (active).

In the case of `O=C(CCCCCCC(=O)Nc1cccnc1)NO`, the AC50 [1] is reported as 8.33 µM (active), the AC50 [2] is reported as 9.35 µM (active) and the AC50 [3] is reported as 7.43 µM (active). For the same compound, the AC50 [4] was 5.9 µM (active), the AC50 [5] was 7.42 µM (active) and the AC50 [6] was 3.32 µM (active). For the same compound, the SSMD [9] was 1.14, the cell count [9] was 7080 and the plate-normalised HSF1 focus index [9] was 1.07 (inactive).
